In PubChem BioAssay:
For some of these results: Results with a measured potency or affinity are listed apart. Calls of active or inactive are those of the source. Unless noted, no rule for the calls is given here.

How the values were obtained:
[1] = antimalarial activity against Dd2 strain (AID 2302;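 active = growth inhibition above 50% at the single 2 µM test dose, taken to imply half-maximal potency below 2 µM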;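 also: 0% = DMSO untreated growth and 100% = chloroquine plus artemisinin killed control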); conditions: P. falciparum Dd2 in RBCs, LDH growth readout, 72 h; at 2 µM; hits give high values
[2] = human hepatoma cell viability loss – ATP luminescence, cytotoxicity control for P. falciparum antimalarial project, primary screen (AID 2303;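 active = inhibition above 50%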;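 also: 0% = DMSO wells and 100% = digitonin-killed cells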); conditions: HepG2 viability, 24-48 h, at 10 µM, hits give high values
[3] = molecular target: L-lactate dehydrogenase (Plasmodium falciparum (isolate CDC / Honduras)) (UniProt Q27743); test: PfLDH activity inhibition – cell lysate, 3D7 strain, counter-screen for P. falciparum growth inhibition project (AID 2304);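 also: 0% = vehicle and 100% = reference inhibitor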; conditions: P. falciparum 3D7 crude extract, LDH APAD/NBT absorbance; at 2 µM; hits give high values
L-lactate dehydrogenase (Plasmodium falciparum (isolate CDC / Honduras)), sequence (Q27743 whole entry, looked up): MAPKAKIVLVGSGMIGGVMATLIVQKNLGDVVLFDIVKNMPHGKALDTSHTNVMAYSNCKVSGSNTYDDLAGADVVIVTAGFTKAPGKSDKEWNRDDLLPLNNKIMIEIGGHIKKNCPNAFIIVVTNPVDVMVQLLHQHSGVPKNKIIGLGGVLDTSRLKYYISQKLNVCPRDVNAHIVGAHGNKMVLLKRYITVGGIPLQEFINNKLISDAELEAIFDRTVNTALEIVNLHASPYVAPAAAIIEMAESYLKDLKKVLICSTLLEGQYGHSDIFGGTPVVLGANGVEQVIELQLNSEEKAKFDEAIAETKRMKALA

[4] = inhibition of 3D7 malaria parasite growth – strain 3D7 (AID 2306);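 also: 0% = DMSO wells and 100% = chloroquine plus artemisinin control wells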; conditions: P. falciparum 3D7 erythrocytic growth, LDH absorbance, 72 h; at 2 µM; hits give high values
[5] = molecular target: Calcium-dependent protein kinase 1 (Plasmodium falciparum (isolate 3D7)) (UniProt P62344); test: PfCDPK1 kinase inhibitors, biochemical, TCAMS library (AID 1159585; cut-off not given, nearly all actives have IC50 up to about 0.98 µM;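 also: inhibitors leave more ATP so luminescence rises with inhibition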); conditions: recombinant PfCDPK1, Kinase-Glo ATP depletion luminescence
Calcium-dependent protein kinase 1 (Plasmodium falciparum (isolate 3D7)), sequence (P62344 whole entry, looked up): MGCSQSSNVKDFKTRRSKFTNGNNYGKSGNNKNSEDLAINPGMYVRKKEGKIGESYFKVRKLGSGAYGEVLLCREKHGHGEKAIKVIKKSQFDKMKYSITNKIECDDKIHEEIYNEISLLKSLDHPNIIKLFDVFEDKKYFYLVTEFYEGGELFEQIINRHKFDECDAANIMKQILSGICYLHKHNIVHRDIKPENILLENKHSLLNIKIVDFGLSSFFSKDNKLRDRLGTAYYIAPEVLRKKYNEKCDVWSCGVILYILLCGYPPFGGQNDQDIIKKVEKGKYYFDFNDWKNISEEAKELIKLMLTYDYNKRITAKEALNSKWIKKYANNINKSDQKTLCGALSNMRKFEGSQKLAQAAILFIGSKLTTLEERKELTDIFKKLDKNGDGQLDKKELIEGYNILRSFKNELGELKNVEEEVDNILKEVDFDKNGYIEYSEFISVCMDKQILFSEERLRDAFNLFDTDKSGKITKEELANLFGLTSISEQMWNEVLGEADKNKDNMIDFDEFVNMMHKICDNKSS

[6] = molecular target: Plasmodium falciparum protein kinase 6 (PK6, PF3D7_1337100) (UniProt Q8IDW1); test: PfPK6 kinase inhibitors, biochemical, TCAMS library (AID 1159586); conditions: recombinant PfPK6, Kinase-Glo ATP depletion luminescence
Plasmodium falciparum protein kinase 6 (PK6, PF3D7_1337100), sequence (Q8IDW1 1-305): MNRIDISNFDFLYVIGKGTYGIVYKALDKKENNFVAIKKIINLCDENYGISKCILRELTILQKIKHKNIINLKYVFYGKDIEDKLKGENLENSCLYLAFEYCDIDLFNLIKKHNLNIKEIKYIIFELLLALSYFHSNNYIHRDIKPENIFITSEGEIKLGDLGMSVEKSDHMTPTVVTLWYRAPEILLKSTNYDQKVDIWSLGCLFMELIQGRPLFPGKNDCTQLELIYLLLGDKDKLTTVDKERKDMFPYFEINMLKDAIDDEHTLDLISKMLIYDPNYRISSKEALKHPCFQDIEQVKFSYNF

[7] = molecular target: Protein kinase 7 (PK7), Plasmodium falciparum 3D7 (PF3D7_0213400) (UniProt Q7YTF7); test: inhibition of Plasmodium PK7 catalytic activity – biochemical, TCAMS antimalarial set, Kinase-Glo luminescence (AID 1159587); conditions: recombinant PfPK7, Kinase-Glo ATP depletion luminescence
Protein kinase 7 (PK7), Plasmodium falciparum 3D7 (PF3D7_0213400), sequence (Q7YTF7 1-343): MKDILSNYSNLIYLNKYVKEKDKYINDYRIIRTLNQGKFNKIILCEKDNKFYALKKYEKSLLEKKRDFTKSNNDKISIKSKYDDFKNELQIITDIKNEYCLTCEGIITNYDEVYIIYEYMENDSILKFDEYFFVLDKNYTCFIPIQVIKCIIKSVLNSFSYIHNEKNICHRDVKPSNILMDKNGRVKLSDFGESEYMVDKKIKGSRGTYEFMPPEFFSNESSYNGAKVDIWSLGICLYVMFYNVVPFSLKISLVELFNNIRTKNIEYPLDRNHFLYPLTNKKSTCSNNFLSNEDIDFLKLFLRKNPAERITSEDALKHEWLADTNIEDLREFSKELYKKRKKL

[8] = molecular target: Calcium-dependent protein kinase 4 (Plasmodium falciparum (isolate 3D7)) (UniProt Q8IBS5); test: PfCDPK4 kinase inhibitors, biochemical, TCAMS library (AID 1159588; cut-off not given, nearly all actives have IC50 up to about 0.91 µM); conditions: recombinant PfCDPK4, Kinase-Glo ATP depletion luminescence
Calcium-dependent protein kinase 4 (Plasmodium falciparum (isolate 3D7)), sequence (Q8IBS5 whole entry, looked up): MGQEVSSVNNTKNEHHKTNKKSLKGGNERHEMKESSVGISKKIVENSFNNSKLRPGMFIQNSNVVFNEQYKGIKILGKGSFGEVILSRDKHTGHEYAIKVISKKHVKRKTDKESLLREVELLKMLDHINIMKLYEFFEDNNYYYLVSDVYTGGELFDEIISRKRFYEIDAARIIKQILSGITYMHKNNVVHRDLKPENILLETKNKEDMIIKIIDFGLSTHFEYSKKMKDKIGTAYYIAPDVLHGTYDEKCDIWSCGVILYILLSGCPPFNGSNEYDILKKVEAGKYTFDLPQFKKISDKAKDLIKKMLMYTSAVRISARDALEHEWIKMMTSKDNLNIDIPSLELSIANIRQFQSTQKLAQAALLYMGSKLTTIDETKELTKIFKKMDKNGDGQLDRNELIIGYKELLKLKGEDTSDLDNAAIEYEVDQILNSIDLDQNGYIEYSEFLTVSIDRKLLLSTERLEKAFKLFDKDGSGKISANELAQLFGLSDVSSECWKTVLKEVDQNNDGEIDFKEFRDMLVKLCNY

COc1ccc([C@@]23Oc4cc(OC)cc(OC)c4[C@]2(O)C2(CC3c3ccccc3)SCCCS2)cc1 (stereo not given in full)
inactive: inhibition [2] 39% | inhibition [3] -10% | outcome [5] | outcome [6] | outcome [7] | outcome [8]
active: growth inhibition [1] 97% | growth inhibition [4] 96%

O=C(NC1CCN(c2ncc(C(F)(F)F)cc2Cl)CC1)c1cccs1
inactive: inhibition [2] 15% | inhibition [3] -1% | outcome [5] | outcome [6] | outcome [7] | outcome [8]
active: growth inhibition [1] 65% | growth inhibition [4] 84%

CCC(C)NS(=O)(=O)c1ccc2nc(Nc3ccc(C)cc3)n([C@H](C)C(C)(C)C)c2c1 (stereo not given in full)
active: growth inhibition [1] 98% | growth inhibition [4] 98%
inactive: inhibition [2] 2% | inhibition [3] 0% | outcome [5] | outcome [6] | outcome [7] | outcome [8]

COc1cccc2cc(C(=O)N[C@@H](CC(C)C)C(=O)N[C@H](/C=N/NC(=O)OC(C)(C)C)CC(=O)OC(C)(C)C)oc12
inactive: inhibition [2] 4% | inhibition [3] 0% | outcome [5] | outcome [6] | outcome [7] | outcome [8]
active: growth inhibition [1] 57% | growth inhibition [4] 85%

CCC[C@@H]([C@@H](CC1CCCCC1)C(=O)N[C@H](C(=O)Nc1nccs1)C(C)(C)SC)N(O)C=O
active: growth inhibition [1] 98% | inhibition [2] 51% | growth inhibition [4] 97%
inactive: inhibition [3] 7% | outcome [5] | outcome [6] | outcome [7] | outcome [8]

COC(=O)c1ccc(-c2ccc(C(=O)NCC3CCN(c4nc(N)c5cc(OC)c(OC)cc5n4)CC3)cc2)cc1
inactive: inhibition [3] -4% | outcome [5] | outcome [6] | outcome [7] | outcome [8]
active: growth inhibition [1] 100% | inhibition [2] 53% | growth inhibition [4] 98%

CCNc1cc(C(=O)N[C@@H](Cc2ccccc2)[C@H](O)CNC2CCC(C)(C)C2)cc(N2CCCCS2(=O)=O)c1 (stereo not given in full)
inactive: inhibition [2] 3% | inhibition [3] 6% | outcome [5] | outcome [6] | outcome [7] | outcome [8]
active: growth inhibition [1] 98% | growth inhibition [4] 96%

COc1ccc2nccc(NN=Cc3ccccc3F)c2c1
inactive: inhibition [2] 23% | inhibition [3] -2% | outcome [5] | outcome [6] | outcome [7] | outcome [8]
active: growth inhibition [1] 98% | growth inhibition [4] 103%

Cc1cc(CN2CCC(N3CC(c4ccccc4)(c4ccccc4)OC3=O)C2)ccc1O (stereo not given)
inactive: inhibition [2] -3% | inhibition [3] 1% | outcome [5] | outcome [6] | outcome [7] | outcome [8]
active: growth inhibition [1] 68% | growth inhibition [4] 96%

COc1ccc(Nc2cc(C)c3cc(NC(=O)c4ccncc4)ccc3n2)cc1
inactive: growth inhibition [1] 26% | inhibition [2] 0% | inhibition [3] 2% | outcome [5] | outcome [6] | outcome [7] | outcome [8]
active: growth inhibition [4] 98%

Cc1cccc2[nH]c(-c3ccc(-c4cccc(CNCCNC(=O)c5ccnn5C)c4)s3)nc12
inactive: inhibition [2] 17% | inhibition [3] -4% | outcome [5] | outcome [6] | outcome [7] | outcome [8]
active: growth inhibition [1] 87% | growth inhibition [4] 102%

CN(C)C(=O)O[C@@H]1CN[C@H](C#Cc2cc3ncnc(Nc4ccc5c(cnn5Cc5cccc(F)c5)c4)c3s2)C1
active: growth inhibition [1] 68% | growth inhibition [4] 97%
inactive: inhibition [2] 0% | inhibition [3] 7% | outcome [5] | outcome [6] | outcome [7] | outcome [8]

C=C[C@]1(C)C[C@@H](OC(=O)c2cncn(COC)c2=O)[C@]2(C)[C@H](C)CC[C@]3(CCC(=O)[C@H]32)[C@@H](C)[C@@H]1O
active: growth inhibition [4] 96%
inactive: growth inhibition [1] 7% | inhibition [2] -1% | inhibition [3] -1% | outcome [5] | outcome [6] | outcome [7] | outcome [8]

O=c1[nH]c2ccc3[nH]cccc3c2c1C=Nc1ccc(N2CCN(CCO)CC2)cc1
inactive: inhibition [2] 34% | inhibition [3] -6% | outcome [5] | outcome [6] | outcome [7] | outcome [8]
active: growth inhibition [1] 55% | growth inhibition [4] 86%

Cn1cc(C2CCN(CCCCNC(=O)c3sc(-c4ccc(C(F)(F)F)cc4)nc3CO)CC2)c2ccccc21
inactive: growth inhibition [1] 15% | inhibition [2] 46% | inhibition [3] -3% | outcome [5] | outcome [6] | outcome [7] | outcome [8]
active: growth inhibition [4] 95%

Cc1ccc(NC(=O)Nc2ccc(Cn3ncc(N4CCCNCC4)c(Cl)c3=O)cc2)cc1
inactive: growth inhibition [1] 13% | inhibition [2] 35% | inhibition [3] -1% | outcome [5] | outcome [6] | outcome [7] | outcome [8]
active: growth inhibition [4] 84%

Nc1nc(N)c2c(ccc3c2ccn3C2C=CCCC2)n1 (stereo not given)
active: growth inhibition [1] 65% | inhibition [2] 68% | growth inhibition [4] 94%
inactive: inhibition [3] -2% | outcome [5] | outcome [6] | outcome [7] | outcome [8]

CC(=O)Nc1nc(C(=O)Nc2cccc(-c3ccc(-c4nc5c(C)cccc5[nH]4)cc3)c2)cs1
inactive: inhibition [3] -3% | outcome [5] | outcome [6] | outcome [7] | outcome [8]
active: growth inhibition [1] 61% | inhibition [2] 100% | growth inhibition [4] 100%

CC(C)Cn1ncc2c3c(N)nc(N)nc3ccc21
active: growth inhibition [1] 73% | inhibition [2] 63% | growth inhibition [4] 94%
inactive: inhibition [3] 1% | outcome [5] | outcome [6] | outcome [7] | outcome [8]

CC(C)NCc1ccc(-c2ccc(NC(=O)c3cccc(Cl)c3)cc2)cc1
active: growth inhibition [4] 100%
inactive: growth inhibition [1] 14% | inhibition [2] 36% | inhibition [3] -2% | outcome [5] | outcome [6] | outcome [7] | outcome [8]
